# Assay outcomes: PubChem, National Center for Advancing Translational Sciences (NCATS)
# RGS4 inhibitor = human RGS4 inhibition. P49798. Transcreener GDP fluorescence polarization, RGS4-accelerated GTP hydrolysis. Potency, µM (titrated, usually from 114 µM), for the others: top-dose activity change, negative = inhibition, actives largely listed as inhibitors. 390,000 tested, 0.039% active. AID 504845; note: nearly all actives have a fitted effect of over 75% in size
# Target sequence (P49798 whole entry, looked up): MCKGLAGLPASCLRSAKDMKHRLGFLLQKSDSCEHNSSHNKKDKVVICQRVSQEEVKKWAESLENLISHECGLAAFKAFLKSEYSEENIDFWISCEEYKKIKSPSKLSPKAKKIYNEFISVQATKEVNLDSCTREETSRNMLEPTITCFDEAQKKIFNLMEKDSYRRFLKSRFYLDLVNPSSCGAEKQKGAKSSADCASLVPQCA
#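 MLSMR compounds (23 nl, pin-transferred) preincubated 10 min at room temperature with a 500nM (2x) first reagent, then RGS4 at 900nM (2x) plus Transcreener GDP mix added; fluorescence polarization (620/688 nm) read before and after 90 min at 30 °C.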
# rTrxR1 inhibitor = blocks rat thioredoxin reductase 1; O89049; recombinant rTrxR1, NADPH fluorescence consumption, selenite substrate; Potency, µM (titrated, usually from 114 µM), for the others: at the highest dose activity change, negative = inhibition, most hits filed as inhibitors; 390,000 tested, 1% active; note: nearly all actives have a fitted effect of over 65% in size
# Target sequence (O89049 whole entry, looked up): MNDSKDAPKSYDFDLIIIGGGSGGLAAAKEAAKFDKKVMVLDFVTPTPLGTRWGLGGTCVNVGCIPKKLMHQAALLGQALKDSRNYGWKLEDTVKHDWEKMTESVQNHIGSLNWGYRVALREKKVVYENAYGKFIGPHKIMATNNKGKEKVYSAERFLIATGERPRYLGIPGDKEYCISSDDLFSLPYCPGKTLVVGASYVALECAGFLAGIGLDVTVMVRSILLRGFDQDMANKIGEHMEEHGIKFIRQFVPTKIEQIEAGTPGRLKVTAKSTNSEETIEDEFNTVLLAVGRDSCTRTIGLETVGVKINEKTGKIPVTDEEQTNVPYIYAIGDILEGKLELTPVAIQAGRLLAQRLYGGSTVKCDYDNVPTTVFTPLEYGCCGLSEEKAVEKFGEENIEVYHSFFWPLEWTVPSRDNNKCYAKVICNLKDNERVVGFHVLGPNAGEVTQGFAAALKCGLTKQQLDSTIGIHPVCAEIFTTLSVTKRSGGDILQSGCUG
#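 Rat TrxR1 (90 nM in the dispensed reagent) was pre-reduced with 400 uM NADPH for 5 min at room temperature, then incubated with compound for 15 min. After 400 uM selenite was added, NADPH fluorescence (Ex 340/Em 450 nm) was followed for 8 min.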
# Eya2 phos inh = Eya2 (human) phosphatase inhibition; O00167; recombinant Eya2, OMFP fluorescence dephosphorylation (OMFP is methylfluorescein phosphate); Potency, µM (highest dose often 76.9 µM), for inactives: at the highest dose activity, negative = inhibition, usual class: inhibitors; 330,000 tested, 0.006% active
#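 Eya2 (0.2 uM) preincubated 10 min at ambient with compound, then OMFP substrate added at 50 uM; 10 min reaction in 50 mM HEPES pH 7.5, 50 mM NaCl, 5 uM MgCl2, 0.05% BSA, 1 mM DTT. Fluorescence read at Ex 485/Em 525 nm.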
# IDH1 R132H inh = human IDH1 R132H inhibition; AID 602179; IDH1-R132H enzyme, NADPH consumption, diaphorase/resazurin fluorescence; Potency, µM (highest dose often 76.6 µM), inactives show at the top dose activity change, negative = inhibition, hits mostly inhibitors; 390,000 tested, 0.093% active; note: nearly all actives have a fitted effect of over 65% in size
#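 IDH1-R132H (0.5 ug/mL dispensed) in pH 7.5 Tris buffer was preincubated 30 min with compound, then given a substrate mix of 0.016 mM NADPH and 2 mM alpha-KG for 80 min at room temperature; remaining NADPH was read by diaphorase/resazurin fluorescence.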
# TrxR1 substrate = substrates of rat thioredoxin reductase 1. O89049. purified TrxR1 substrate turnover, NADPH consumption readout. Potency, µM (doses to about 114 µM), without a hit: top-dose activity change, negative = substrate turnover. 390,000 tested, 0.01% active. AID 588456; note: nearly all actives have a fitted effect of over 50% in size
#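 Rat TrxR1, dispensed at 90 nM, was prereduced with 400 uM NADPH (final) for 5 min at ~22 deg C, then incubated with compound 15 min before 400 uM selenite. A first-read NADPH fluorescence drop versus no-compound background flagged substrates.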
# * = called active by the depositor; ? = inconclusive; / = not tested or not shown; [ ] = another dose, or the depositor's remark. A selection: hits, their analogues and other compounds. The true share with any hit is near 1.1%. Calls come from the whole dose curve; as a rule, active = well fitted curve in the direction sought with a large enough effect; inconclusive = small, poorly fitted or top-dose-only effect, or another doubt; inactive = no such curve, though single readings can be large; an effect the other way counts as inactive or inconclusive. % is set by controls: 0 for no effect and ±100 for the full control effect; potency is the fitted concentration of half-maximal effect.
SMILES,RGS4 inhibitor,rTrxR1 inhibitor,Eya2 phos inh,IDH1 R132H inh,TrxR1 substrate
Cc1ccn2c(Nc3ccc(C(C)C)cc3)c(-c3ccsc3)nc2c1,-6%,-8%,/,6%,4%
O=[N+]([O-])c1ccc(Nc2ccccn2)c([N+](=O)[O-])c1,20%,20%,5%,-5%,2%
CCCCC(CC)CNC(=O)Cn1c(=O)[nH]c2ccsc2c1=O (stereo unspecified),2%,37%,-5%,-7%,5%
CC(=O)Nc1ccc(NC(=O)COC(=O)/C(=C/c2ccccc2)n2nnnc2C)cc1,?,71µM*,2%,0%,2%
O=C(CCN1CCc2ccccc2C1)c1ccc2c(c1)OCCO2,?,0.56µM*,2%,0%,0%
CCCCNC(=O)/C(=C\c1ccc([N+](=O)[O-])o1)NC(=O)c1ccccc1,?,?,6%,0%,-11%[57.1 µM]
Nc1c(-c2nc(-c3ccccc3)no2)nnn1CC(=O)Nc1cccc(F)c1,-1%,19%,/,3%,2%
Cc1ccc(CN(C)C(=O)C2CCC(=O)N(CC3CCCCC3)C2)o1 (stereo unspecified),?,40µM*,7%,0%,6%
C#CCOCCOCCOCCNc1nc(N2CCOCC2)nc(N2CCN(C(=O)[C@H](Cc3cc4ccccc4[nH]3)n3cc([C@@H](N)Cc4ccc(O)cc4)nn3)CC2)n1,-20%,0%,2%,-10%,-6%
CCN1CCN(C(c2ccc(SC)cc2)c2c(O)cc(C)n(CCOC)c2=O)CC1 (stereo unspecified),-16%,25µM*,/,15%,4%[57.1 µM]
CCC1Oc2ccc(C)cc2N(CC(=O)N(Cc2ccc(C)o2)C2CCCC2)C1=O (stereo unspecified),?,25µM*,-21%,2%,-1%
Cc1cccc(N2C(=O)CC(Sc3ncn[nH]3)C2=O)c1 (stereo unspecified),-9%,20µM*,?,-12%,-4%
Oc1ccc(N=Nc2ccccc2)o1,-26%,32µM*,-9%,-9%,-11%
N#Cc1ccc(C(=O)N2CCN(c3ncccn3)CC2)cc1,21%,12%[57.1 µM],7%,23%,9%[57.1 µM]
O=C1NC(=O)c2cc(Nc3ccccc3)c(Nc3ccccc3)cc21,19µM*,?,-11%,/,2%[57.1 µM]
N#Cc1ccc(NC(=O)COC(=O)C2Cc3ccccc3CN2C(=O)c2ccccc2)cc1 (stereo unspecified),-14%,-7%,-2%,11%,-11%
CC(/C=C/c1ccco1)=N\NC(=O)C(O)c1ccccc1 (stereo unspecified),-40%,18µM*,1%,6%,-13%
CCCCC/C=C\C/C=C\C/C=C\C/C=C\CCCC(=O)OC(CO)CO,-110%[56.9 µM],/,/,/,/
COc1cccc(NC(=O)C(=O)NCC(c2ccco2)N2CCc3ccccc3C2)c1 (stereo unspecified),-9%,7%,11%,0%,-3%
Cn1c(=O)c([N+](=O)[O-])c(NCCCn2ccnc2)c2ccccc21,-10%,14%[57.1 µM],-11%,9%,4%[57.1 µM]
Cc1nc(SCC(=O)c2cc3ccccc3oc2=O)c(C#N)c(-c2cccs2)c1C(=O)Nc1ccccc1,-31%,-28%,15%,0%,-4%
O=C(NC1CCCCC1)c1cnn2c(C(F)(F)F)cc(-c3ccco3)nc12,-30%,3.5µM*,-20%,-4%,15%
O=C(O)Cc1ccc(O)c(O)c1,?,7.5µM*,3%,-4%,9%[57.1 µM]
COc1ccc(CN2CCN(C(=O)c3cc(OC)c(OC)c(OC)c3)CC2)cc1OC,-8%,13%,1%,4%,-3%
O=C1CSC(=S)N1/N=C/C=C/c1ccccc1,-39%,28µM*,-13%,0%,-7%
SMILES,RGS4 inhibitor,rTrxR1 inhibitor,Eya2 phos inh,IDH1 R132H inh,TrxR1 substrate
CNc1ncnc(Sc2nc(N)nc3nc[nH]c23)c1[N+](=O)[O-],-37%,1.3µM*,/,-1%,13%[57.1 µM]
CCOc1ccccc1N/C(=C(/C(Cl)=C(Cl)Cl)[N+](=O)[O-])n1cncn1,-27%,22µM*,-2%,5%,-14%
CN(CCOC(=O)/C=C/c1ccco1)Cc1ccccc1,-33%,45µM*,6%,-1%,-1%
Cc1ccc(-c2nc3ccccn3c2Nc2ccccc2)o1,?,58%,-12%,-5%,34%[57.1 µM]
Cc1ccccc1OCC(=O)NN1C(=O)C2C3C=CC(O3)C2C1=O (stereo unspecified),-29%,32µM*,14%,-3%,-5%[57.1 µM]
CCN(CC(=O)Nc1ccc(NC(C)=O)cc1)Cc1c(O)ccc2cc(Br)ccc12,?,6.3µM*,4%,2%,0%[57.1 µM]
COc1cc(CN2CCN(C(=O)CC(C)C)CC2)cc(OC)c1O,-15%,7.9µM*,16%,2%,5%
COc1ccc(Cn2c(C)ccc2C)cc1,-39%,32µM*,4%,4%,-1%
CC(=O)OC[C@H]1O[C@@H](O/N=C/[C@@H](C)[C@H](OCc2ccccc2)C(C)C)[C@H](OC(C)=O)[C@@H](OC(C)=O)[C@@H]1OC(C)=O,/,/,-7%,/,/
CCOC(=O)C(=O)Nc1ccccc1C(=O)NCc1ccccc1,-4%,5%,7%,-3%,4%
COc1ccc(NC(=O)Cn2c(=O)oc3cc(S(=O)(=O)N4CCCCCC4)ccc32)cc1OC,2%,1%[57.1 µM],/,13%,0%[57.1 µM]
O=C1CCCC(O)=C1C(C#Cc1ccccc1)C1=C(O)CCCC1=O,?,10µM*,4%,11%,-15%
Cc1ccsc1C1NC(=O)c2c(sc3c2CCCC3)N1 (stereo unspecified),?,45µM*,10%,4%,0%
Cc1ccc(NC(=S)c2ccncc2)c(C)c1,?,20µM*,-2%,7%,7%
Cc1oc(-c2ccccc2)nc1CS(=O)CC(=O)NC1CCCCCC1 (stereo unspecified),-25%,32µM*,10%,-5%,-15%
Cn1cnc([N+](=O)[O-])c1S(=O)(=O)Oc1cccc2ccccc12,?,?,/,-8%,-8%
Cc1ccccc1S(=O)(=O)Cc1ccc(C(=O)N(C)C2CCCCC2)o1,-12%,56µM*,3%,-6%,4%
O=C(COC(=O)c1cccc(S(=O)(=O)N2CCOCC2)c1)Nc1ccc(Cl)cn1,1%,23%,5%,0%,1%
O=C(NN=C(Cc1ccccc1)Cc1ccccc1)c1ccc(F)cc1,-6%,14%,-9%,-4%,-6%
COc1ccc(NC(=O)C2CCCN(c3ncnc4onc(C)c34)C2)cc1OC (stereo unspecified),10%,10%[57.1 µM],/,0%,3%[57.1 µM]
C(C#CCCCCCCCCC[n+]1ccccc1)#CCCCCCCCCC[n+]1ccccc1,-37%,56µM*,7%,0%,0%
C/C(=N\NC(=O)c1ccc2c(c1)OCO2)c1cccnc1,8%,22%,-4%,2%,1%
CCN(CC(=O)Nc1ccc(NC(C)=O)cc1)CC(=O)Nc1cccc2ccccc12,/,/,/,-6%,/
O=C(NCS(=O)(=O)c1ccccc1)c1ccccc1,-46%,45µM*,0%,3%,4%
